Inconclusive results are not listed. Active and inactive are the calls of the source. The call rests on the fitted dose curve; in most records, active means well fitted cell-killing curve with a large enough effect in the repeat runs; inconclusive means weak or mixed curves, or effect the other way; inactive means no such curve, though single readings can be large or run the other way.
test: qHTS assay to identify small molecule antagonists of the retinoid-related orphan receptor gamma (ROR-gamma) signaling pathway - cell viability counter screen (AID 1159520); conditions: Tet-on RORgamma CHO cells viability, ATP luminescence, 16 h; series mostly up to 92.4 µM; further: nearly all actives have a fitted effect of over 50% in size
Description: U.S. Tox21 Program National Center for Advancing Translational Sciences [NCATS] NIH Chemical Genomics Center [NCGC] U.S. Environmental Protection Agency [EPA] National Institutes of Environmental Health Sciences [NIEHS] National Toxicology Program [NTP] U.S. Food and Drug Administration [FDA] Tox21 Assay Overview: Nuclear steroid hormone receptors are involved in many biological processes including inflammatory responses, cell proliferation, and apoptosis. Environmental factors or compounds disrupting these nuclear receptor pathways and gene expression may promote susceptibility to immunotoxicants and autoimmune diseases. One important group of these expression factors are the retinoid-related orphan receptors. To assess compounds that may interfere with the retinoid-related orphan receptor gamma (ROR-gamma) transcription factor, a cell-based luciferase assay was used. The CHO cell-based assay utilizes a TET-inducible ROR expression factor and ROR response element-LUC reporter gene. Reporter gene activity was induced using Doxycycline Hyclate and measured after 16 hr incubation. Tet-on ROR gamma CHO cells were used to screen against the Tox21 10K compound library for cytotoxicity by measuring the viability of the cells based on the quantitation of the ATP.
Tox21 Assay Protocol Summary: Tet-on ROR gamma CHO cells were dispensed at 1,000 cells in 4 uL of culture medium per well into white wall/solid bottom 1536-well plates using a Multidrop Combi (Thermo Scientific, Waltham, MA) dispenser. Following incubation at 37 C and 5% CO2 for 4 hr, 23 nL of compounds dissolved in DMSO, positive controls or DMSO only were transferred by a Pintool station (Kalypsys, San Diego, CA) and after 2 hr incubation at 37 C, one ul of 1 uM (final concentration) of Doxycycline Hyclate was added to all the wells by using a Flying Reagent Dispenser (FRD) (Aurora Discovery, San Diego, CA). After 16 hr incubation at 37 C and 5% CO2, 5 uL of CellTiter-Glo reagent (Promega Corporation, Madison, WI) was added to each assay plate using FRD. After 30 min incubation at room temperature, luminescence was quantified on a ViewLux plate reader (Perkin Elmer, Waltham, MA).
On the % scale 0 is the no-effect control and ±100 the full control effect.

Row | SMILES | outcome | activity, negative = cytotoxicity
1 | NS(=O)(=O)c1cc2c(cc1Cl)NC(C1CC3C=CC1C3)NS2(=O)=O (stereo not given) | inactive | –
2 | CC(NC(CCc1ccccc1)C(=O)O)C(=O)N1C(=O)N(C)CC1C(=O)O (stereo not given) | inactive | –
3 | CS(=O)(=O)O | inactive | –
4 | OC(CCN1CCCCC1)(c1ccccc1)C1CC2C=CC1C2 (stereo not given) | inactive | –
5 | CO[Si](CCCOCC1CO1)(OC)OC (stereo not given) | inactive | –
6 | O=Cc1cccc([N+](=O)[O-])c1 | inactive | –
7 | CC/C=C\CC/C=C/CO | inactive | –
8 | CC(=O)Nc1c(I)cc(I)c(C(=O)O)c1I | inactive | –
9 | CC(C)NC(=O)NC(C)C | inactive | –
10 | N[C@@H](C(=O)N[C@@H]1C(=O)N2C(C(=O)O)=C(Cl)CS[C@H]12)c1ccccc1 | – | 0.217% [at 8.39 µM] (inactive)
11 | CCOC(=O)[C@H](CCc1ccccc1)N[C@@H](C)C(=O)N1[C@H](C(=O)O)C[C@@H]2CCC[C@@H]21 | inactive | –
12 | O=c1[nH]c(=O)n([C@H]2C[C@H](O)[C@@H](CO)O2)cc1I | inactive | –
13 | Cc1c(NC(C)C)c(=O)n(-c2ccccc2)n1C | inactive | –
14 | CC(=O)CC(C)(C)C1CCCCC1 | inactive | –
15 | COC(C)(C)CCCC(C)CC=O (stereo not given) | inactive | –
16 | Cc1ccc(C#N)cc1 | inactive | –
17 | COC(=O)c1cc(C(=O)OC)cc(S(=O)(=O)O)c1 | inactive | –
18 | CC(C)=CCCC(C)CC(=O)O (stereo not given) | inactive | –
19 | CCOC(=O)c1cccc(N)c1 | inactive | –
20 | CCC(C)C1CCCCC1=O (stereo not given) | inactive | –

Row | SMILES | outcome | activity, negative = cytotoxicity
21 | NC(CSCC(=O)O)C(=O)O (stereo not given) | inactive | –
22 | NC(=O)c1ccc([N+](=O)[O-])cc1 | inactive | –
23 | CCOC(=O)C(=O)OCC | inactive | –
24 | NCCc1cnc[nH]1 | inactive | –
25 | Cc1cc(O)cc2c1O[C@](C)(CCC[C@H](C)CCC[C@H](C)CCCC(C)C)CC2 | inactive | –
26 | C/C=C(\C)C#N | inactive | –
27 | FC1(F)C(F)(F)C(F)(F)C2(F)C(F)(F)C(F)(F)C(F)(F)C(F)(F)C2(F)C1(F)F (stereo not given) | inactive | –
28 | CCCCCCCCCCCCN(CCCCCCCCCCCC)CCCCCCCCCCCC | inactive | –
29 | O=C1OC(=O)C2CCCCC12 (stereo not given) | inactive | –
30 | CCN(CC)CCOCCOC(=O)C1(c2ccccc2)CCCC1 | inactive | –
31 | O=C(c1ccccc1)C1CCCCC1 | inactive | –
32 | CCN(CC)CCNC(=O)c1cc(S(C)(=O)=O)ccc1OC | inactive | –
33 | COC(=O)c1ccc(C)cc1C1=NC(C)(C(C)C)C(=O)N1 (stereo not given) | inactive | –
34 | N=C(N)c1ccccc1 | inactive | –
35 | ClC(Cl)(Br)Br | inactive | –
36 | CC1(C)C(O)C(C)(C)C1O (stereo not given) | inactive | –
37 | COc1ccccc1OCC(O)CN1CCN(CC(=O)Nc2c(C)cccc2C)CC1 (stereo not given) | inactive | –
38 | CCOC(=O)c1ccc(C)cc1 | inactive | –
39 | C=C1CC[C@H]2C[C@@H]1C2(C)C | inactive | –
40 | CCN1CCC[C@H]1CNC(=O)c1cc(S(N)(=O)=O)ccc1OC | inactive | –

From PubChem BioAssay (Tox21)
